An excerpt weighted towards active compounds, which were near 6.2% of everything screened.
HCMV inh: blocks human cytomegalovirus replication | 410,000 compounds, 4.5% hits | HFF cells, HCMV-luciferase reporter, 72 h; hits give low values | activity change, negative = inhibition, % at 57.5 µM | AID 1259415; in the data active = activity change below about -60%; inconclusive = no clear call, values can overlap the other calls; inactive = above about -39%
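Compounds were evaluated in HFFs infected with an HCMV luciferase reporter virus (MOI 1 PFU/cell). Luciferase in lysates collected 72 h post infection served as the replication measure.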
FMDV inh: blocks foot and mouth disease virus. FMDV antiviral cell-based qHTS. Potency, µM (series often up to 57.9 µM), without a hit: at the highest dose activity change, negative = inhibition, actives largely listed as inhibitors. 410,000 compounds, 1.2% hits. AID 1159524; calls by dose curve; tested in HEK293T cells; also: read-out not given here; potency is read from the fitted curve at half-maximal effect; nearly all actives have a fitted effect of over 45% in size
Marburg entry inh: inhibitors of Marburg virus binding or cell entry | 300,000 compounds, 1.8% hits | Potency, µM (series often up to 37.8 µM), for the others: at the highest dose activity change, negative = inhibition, usual class: inhibitors | Marburg virus pseudotyped entry inhibition, cell reporter; calls by dose curve; tested in HEK293 cells; also: potency is read from the fitted curve at half-maximal effect
LASV entry inh: blocks Lassa virus binding to or entry into cells; Lassa virus pseudotype entry inhibition, cell reporter; Potency, µM (series often up to 37.9 µM), for inactives: at the top dose activity change, negative = inhibition, most hits filed as inhibitors; 300,000 compounds, 1.2% hits; AID 540256; calls by dose curve; tested in HEK293 cells; also: potency is read from the fitted curve at half-maximal effect; nearly all actives have a fitted effect of over 50% in size
* hit, by the source's call; ? = inconclusive; / = not tested or not shown; [ ] = another dose, or the depositor's remark. % is scaled to controls: 0 for no effect and ±100 for the full control effect.

SMILES	HCMV inh	FMDV inh	Marburg entry inh	LASV entry inh
NC(CSCc1cccc(Br)c1)C(=O)O (stereo not given)	-65.2*	7.8%	/	/
C[C@@H]1CN([C@@H](C)CO)C(=O)CCCn2cc(nn2)CO[C@H]1CN(C)C(=O)Nc1ccc2c(c1)OCCO2	36.0	/	/	/
COc1ccccc1CN1CC[C@@]2(CCCN(C(=O)c3cnccn3)C2)C1	/	-2.3%	/	/
CC(C)NC(=O)CN1C(=O)c2ccccc2S1(=O)=O	-13.7	48.7%	?	12.5%
CCCc1cc(NCCCN2CCOCC2)n2c(nc3ccccc32)c1C#N	-60.1*	-25.7%	-9.8%	-1.0%
CN(C)c1ccc(/C=C2\SC(=O)N(CCc3nnc(N)s3)C2=O)cc1	?	-59.7%	1.12µM*	?
COC(=O)[C@]12CCCCC=C1N(CCc1ccc(OC)c(OC)c1)C(=O)[C@H](CC(=O)NCc1cccc3ccccc13)C2	7.5	-22.7%	/	/
COc1ccc(C(=O)Nc2sc3c(c2C(=O)O)CC(C)(C)OC3)cc1	0.0	-17.1%	4.47µM*	?
CC(=O)c1cccc(-c2ccnc3c2CC(C(=O)NCCc2ccccc2)O3)c1 (stereo not given)	-16.6	1.6%	/	/
COC(=O)c1ccc(NC(=O)CN(C)S(=O)(=O)c2ccc3c(c2)CCCC(=O)N3)cc1	2.0	31.6µM*	/	?
COc1ccc(OC)c(CN2C[C@H](Sc3ccc(F)cc3)C[C@H]2C(=O)N(C)C)c1	/	-7.2%	/	/
CCOC(=O)C1(Cc2cccc(OC)c2)CCN(Cc2cccc(OC)c2O)CC1	-73.0*	25.1µM*	?	?
OC1(c2cccnc2)CCN(Cc2ccc3c(c2)CN(Cc2ccc(F)c(F)c2)CCO3)CC1	/	-23.3%	/	/
COc1ccc(-c2cn(Cc3ccc4ccccc4c3)nn2)cc1	32.3	29.0%	/	/
CCOC(=O)c1[nH]c(C)c(C(=O)Nc2ccc3c(c2)OCCO3)c1C	-74.4*	0.0%	22.4%	-2.9%
O=C(CCS(=O)(=O)c1ccccc1)Nc1ccccn1	-24.2	4.3%	8.0%[46.1 µM]	?
Cc1nonc1OCCCNc1ccc([N+](=O)[O-])cc1Cl	-77.7*	35.6%	13.0%[46.1 µM]	5.5%
CCn1cc(CN2Cc3ccccc3OC(c3ccccc3OC)C2)c(C)n1 (stereo not given)	/	0.0%	/	/
O=C(Nc1nnc(-c2ccccc2Cl)o1)c1ccc(S(=O)(=O)N2CCCCCC2)cc1	/	-24.9%	?	?
Cc1cc(C)cc(N(C(=O)c2nsc(Cl)c2Cl)C(C(=O)NC2CCCC2)c2ccc(O)cc2)c1 (stereo not given)	-70.8*	-15.9%	?	?
CCCCCCCn1ccc(O)c(CC(=O)OC)c1=O	45.2	-0.1%	11.5%[46.1 µM]	6.0%
CCN(CC)c1ccc(NC(=O)C2CCN(S(=O)(=O)c3cnc[nH]3)CC2)c(C)c1	1.6	0.3%	1.6%[46.1 µM]	-14.4%[46.1 µM]
COc1ccc2nc(N3C(=O)/C(=C/c4ccccc4)NC3=S)sc2c1	-19.9	2.4%	-11.9%	?
Cc1ccccc1OCC(O)Cn1c(=N)n(Cc2ccccc2)c2ccccc21 (stereo not given)	-74.1*	?	?	?
COc1ccc(NC(=O)Nc2cccc([N+](=O)[O-])c2)cc1Cl	-100.0*	?	?	-15.4%
SMILES	HCMV inh	FMDV inh	Marburg entry inh	LASV entry inh
O=c1[nH]cnc2c1ccn2C1OC(CO)C(O)C1O (stereo not given)	-69.3*	-14.0%	/	/
Cc1[nH]c2ccc(Br)cc2c(=S)c1C/C=C/Cl	5.9	-6.7%	/	/
CN(C)S(=O)(=O)c1cccc(-c2csc(N/N=C/c3ccco3)n2)c1	-37.3	-20.5%	-26.0%[46.1 µM]	-5.7%
O=Cc1ccc(O)c2ncccc12	/	-15.4%	?	?
COc1ccc(CCNC(=O)c2ccc3c(c2)CCN3S(=O)(=O)c2ccccc2)cc1OC	?	-7.5%	-14.5%[46.1 µM]	1.2%[46.1 µM]
Cc1cc(N2CC(C)OC(C)C2)nc2ccccc12 (stereo not given)	-80.4*	0.0%	18.3%[46.1 µM]	2.0%
COc1ccc(C(=O)NNc2ncnc3c2cnn3-c2cccc(Cl)c2)cc1OC	-86.3*	0.0%	/	?
CCOC(=O)c1c(C)n(-c2ccccc2)c2ccc(OC(=O)c3ccccc3NC(=O)C(C)(C)C)cc12	-93.5*	?	/	2.5%[46.1 µM]
CCOc1ccc(N(CC)S(=O)(=O)N2CCCC(C(=O)Nc3cc(Cl)ccc3OC)C2)cc1 (stereo not given)	-8.7	-5.9%	/	2.5%[46.1 µM]
Cn1nnnc1Sc1ncnc2scc(-c3cccs3)c12	/	22.4µM*	/	/
COC(=O)[C@@]12C[C@@H](CC(=O)N3CCSCC3)C(=O)N(Cc3ccc4c(c3)OCO4)C1=CCC(C)(C)C2	-20.8	-4.2%	/	/
Cc1nnc(SCC(=O)c2cc(C)n(-c3ccc4c(c3)OCO4)c2C)s1	-65.7*	/	?	-5.8%
COc1ccc(/C=N/NC(=O)CC#N)cc1Oc1nc(Cl)ncc1F	-18.7	-21.5%	/	/
COc1ccc(OCC(=O)Nc2ccc(N3CCN(C(=O)c4ccco4)CC3)cc2)cc1	?	-6.3%	?	13.9%
COc1ccc(F)cc1-c1cc(NC=O)c2ncc(-c3cc(OC)c(OC)c(OC)c3)n2c1	-76.4*	31.6µM*	/	/
CC#C[C@]1(O)CC[C@H]2[C@@H]3CCC4=CC(=O)CCC4=C3[C@H](c3ccc(N(C)C)cc3)C[C@@]21C	/	0.0%	?	/
O=C(O)c1cc(O)c2c(c1)[C@H]([C@H]1c3cc(C(=O)O)cc(O)c3C(=O)c3c(O[C@@H]4O[C@H](CO)[C@@H](O)[C@H](O)[C@H]4O)cccc31)c1cccc(OC3O[C@H](CO)[C@@H](O)[C@H](O)[C@H]3O)c1C2=O (stereo not given in full)	-101.3*	?	/	/
Cn1c(CN2CCCCC2)nc2cc(NC(=O)c3ccccc3)ccc21	-60.0*	-7.5%	10.6%	36.4%[14.3 µM]
O=C1CN(S(=O)(=O)Cc2ccccc2)C[C@H]2[C@H](c3ccc(Br)cc3)[C@H](CO)N12	-0.8	/	/	/
c1ccc(-c2cc(-c3ccccc3)[n+](-c3ccccc3)c(-c3ccccc3)c2)cc1	-101.2*	17.8µM*	?	?
CCC[C@H]1[C@@H](NC(=O)Nc2ccc(C)cc2)CC[C@@]23CCCN2C(=O)CCC[C@@H]13	40.3	/	/	/
COc1ccc(CC(=O)Nc2ccc(S(=O)(=O)NC(C)C)cc2)cc1	-29.4	-4.6%	-4.5%	-7.2%
CC(C)c1nnc(NC(=O)c2nc(S(=O)(=O)Cc3ccc(F)cc3)ncc2Cl)s1	-101.9*	-20.5%	?	?
CCCn1c(N)c(C(=O)CSc2ncc(C(F)(F)F)cc2Cl)c(=O)[nH]c1=O	-35.0	?	?	3.16µM*
CN1CCN(c2ncc3nc(-c4ccccc4)c(=O)n(-c4ccccc4)c3n2)CC1	/	-11.9%	/	/
SMILES	HCMV inh	FMDV inh	Marburg entry inh	LASV entry inh
Cc1cc(Cl)c(S(=O)(=O)N2CCN(c3ccccn3)CC2)cc1OCC(=O)NC1CCCCC1	-76.9*	22.4µM*	/	/
O=C(CS(=O)c1ccc(F)cc1)Nc1ccccc1Cl (stereo not given)	-77.4*	14.5%	23.7%[46.1 µM]	-2.4%
CCN1CCN(Cc2nc3cc(NC(=O)c4cccc([N+](=O)[O-])c4)ccc3n2CC)CC1	-0.5	3.3%	?	11.8%[46.1 µM]
Oc1cccc2cc(Nc3ccccc3)cnc12	-101.2*	1.6%	/	/
Cc1cc(C)c(C(=O)NCc2nc(-c3cccc(NC(=O)C4CCCN(C)C4)c3)oc2C)[nH]1 (stereo not given)	/	-6.4%	/	/
CCOC(=O)C1(CCOc2ccccc2)CCN(Cc2cccn2-c2cccnc2)CC1	-72.4*	-26.0%	?	?
O=C(Nc1ccc2nc(N3CCOCC3)sc2c1)c1ccccc1	13.3	24.0%	/	/
O=C(C1CC(=O)N(C2CCCC2)C1)N1CCC(Cc2ccccc2)CC1 (stereo not given)	-65.2*	/	-1.3%	0.7%

Compound activity (PubChem)
